In the supplement of paper PMC7411640:
Structures can show the parent of a compound that is named as a salt.

Tested on: MDA-MB-468
Test: phospho-S6 immunofluorescence (DAPI-normalised), per-plate z-score; higher = higher phospho-S6 signal (less pathway suppression)
Conditions: 24 h
Experimental: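 GPCR-targeted compound library (MedChemExpress HY-L006) tested on MDA-MB-468 PTEN-null TNBC cells in 384-well plates at 0.1, 1 or 10 uM, combined with vehicle, GDC0941 450 nM or lapatinib 1 uM, for 24 h. Phospho-S6 (S240/244) immunofluorescence normalised to DAPI and expressed as a per-plate z-score; values are the mean of biological triplicates.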

Row | Structure (SMILES) | phospho-S6 immunofluorescence (z-score) (co-treatment: GDC0941 450 nM) | phospho-S6 immunofluorescence (z-score) (co-treatment: lapatinib 1 uM) | phospho-S6 immunofluorescence (z-score) (co-treatment: vehicle)
1 | O=C1CCc2ccc(OCCCCN3CCN(c4cccc(Cl)c4Cl)CC3)cc2N1 [Aripiprazole] (compound 10 µM) | -3.14 | -5.16 | -3.2
2 | C[C@]12C=CC(=O)C=C1CC[C@H]1[C@@H]3C[C@@H](O)[C@](O)(C(=O)CO)[C@@]3(C)C[C@H](O)[C@@]12F [Triamcinolone] (compound 10 µM) | 0.04 | 0.82 | 0.94
3 | CN1CCC(=C2c3ccccc3CCn3c(C=O)cnc32)CC1 [Alcaftadine] (compound 10 µM) | -0.88 | 1.09 | -0.66
4 | Cc1noc(-c2ccc(-c3ccc(CC(=O)O)cc3)cc2)c1NC(=O)OC(C)c1ccccc1Cl (centres undefined) (compound 10 µM) | 0.23 | 0.28 | 0.02
5 | CCNC1(C(N)=O)CCN(c2ncnc3c2nc(-c2ccccc2Cl)n3-c2ccc(Cl)cc2)CC1 [Otenabant] (compound 10 µM) | -1.75 | -2.03 | -0.02
6 | Clc1ccccc1CN1CCc2sccc2C1 [Ticlopidine (hydrochloride)] (compound 10 µM) | -1.14 | -0.33 | -0.63
7 | CNS(=O)(=O)CCc1ccc2[nH]cc(C3CCN(C)CC3)c2c1 [Naratriptan (hydrochloride)] (compound 10 µM) | -0.23 | 0.4 | 0.18
8 | OCCN1CCN(CCCN2c3ccccc3Sc3ccc(Cl)cc32)CC1 [Perphenazine] (compound 10 µM) | -1.28 | -5.07 | 0.82
9 | CC(=O)Oc1cc2c(s1)CCN(C(C(=O)C1CC1)c1ccccc1F)C2 (centres undefined) [Prasugrel] (compound 10 µM) | -1.29 | 1.92 | -0.48
10 | c1cnc(NCc2ccc(CNc3ncccn3)cc2)nc1 (compound 10 µM) | -0.12 | -0.26 | -0.11
11 | CC(=O)OCC(=O)[C@@]1(O)CC[C@H]2[C@@H]3CCC4=CC(=O)CC[C@]4(C)[C@H]3[C@@H](O)C[C@@]21C [Hydrocortisone (acetate)] (compound 10 µM) | -0.25 | 1.4 | -0.24
12 | CN(C)CCN1C(=O)c2cccc3cc(NC(N)=O)cc(c23)C1=O (compound 10 µM) | 1.29 | 7.09 | 0.12
13 | COC(=O)N(C)c1c(N)nc(-c2nn(Cc3ccccc3F)c3ncccc23)nc1N [Riociguat] (compound 10 µM) | -0.84 | 0.03 | -0.56
